This note sets out measurements from PubChem BioAssay.

This assay in a line: probe aLefty2 binding to arrayed compounds – biochemical, biotinylated probe, 635/667 nm fluorescence, primary screen (AID 1094).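 Note: score merges spot fluorescence near 667 nm with spot signal-to-noise ratio.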 The note with it: small-molecule microarray, higher = more signal.
For `C=C(/C(=C/C[C@H](OC(C)=O)c1ccccc1OCCO)c1cc(C(=O)OC)ccc1OC)C(C)C`, the composite z-score is -0.141. Then `C[N+](C)(C)CCCC[C@@H]1NC(=O)[C@H]2C[C@@H](C(=O)NCCCCCCN)[C@@H](c3ccc(O)cc3)N2C1=O`, with 0.265; and `COc1ccccc1CN1C(=O)c2ccccc2[C@](Cc2ccccc2I)(C(=O)NCC(F)(F)F)[C@@H]1c1ccc(CO)cc1`, with 0.126; and `O=C(NCc1ccccc1)[C@@H]1c2ccccc2C(=O)N(Cc2ccccc2C(F)(F)F)[C@H]1c1ccc(CO)cc1`, with -0.179. `COC(=O)[C@H](Cc1ccccc1)N1CC(/C=C/C2CC2)=C[C@H]1[C@H](O)Cc1ccccc1`: the composite z-score was -0.161. In turn, `CCOC(=O)C1=CC[C@@H](c2ccc(OCc3ccccc3)c(OC)c2)N(S(=O)(=O)c2ccc(C)cc2)[C@H]1c1ccc(SC)cc1` came in with a composite z-score of 0.347. To `COc1cccc(/C=C/C=O)c1` belongs 0.226. For `CC(=O)NCCCC[C@@H]1NC(=O)[C@H]2C[C@@H](C(=O)NCCCC[N+](C)(C)C)[C@@H](c3cccc(OCCO)c3)N2C1=O`, the composite z-score turned out to be 0.0503. To `O=C1C2C=CC(C(O)c3ccccc3)N(Nc3ccccc3F)C2C(=O)N1c1ccccc1` (stereo not given) belongs -0.0381; to `CCOC(=O)C[C@H]1[C@H](OC(=O)c2ccccc2-c2ccccc2)[C@@H](NC(=O)c2ccc(-c3ccccc3)cc2)c2cc(OCCCO)ccc2N1C(=O)c1ccc2ccccc2n1`, 0.0332; to `CO[C@]12C=C(Br)[C@@H](C[C@@H]1c1cccc(C)c1)[C@@]1(CO1)C2=O`, -0.145. To `[N-]=[N+]=Nc1ccccc1[C@@H]1OC(c2ccc(OCCCO)cc2)=N[C@]1(Cc1ccccc1)C(=O)NCC(O)CO` (stereo not given in full) belongs 0.589; to `COc1ccc([Si](C)(C)[C@@H]2[C@@H](CCn3cc([C@H](O)c4ccccc4)nn3)O[C@]3(C(=O)N(Cc4ccc(N5CCC5=O)cc4)c4ccccc43)[C@H]2C)cc1`, -0.177. Turning to `C=CCC(OC(C)=O)[C@@H]1[C@@H](N(Cc2ccc(-c3cccc(C(F)(F)F)c3)o2)C(=O)c2ccc(C)cc2)c2cc(OCCCO)ccc2N1C(=O)c1ccc2ccccc2c1` (stereo not given in full), the composite z-score was -0.138. As to `C=CCC(OC(C)=O)[C@@H]1[C@@H](N(Cc2cccc3ccccc23)C(=O)Cc2ccc(F)cc2)c2cc(OCCCO)ccc2N1C(=O)c1ccc2ccccc2n1` (stereo not given in full), the composite z-score was 0.15. To `C[C@H]1NC(=O)[C@@]23C(=O)N[C@@H](Cc4ccccc4)C2[C@H](C)[C@@]2(C)O[C@H]2C3/C=C/C/C=C\CNC(=O)[C@H](Cc2ccccc2)NC1=O` (stereo not given in full) belongs -0.213. `CCCCCCCCCCC(O)C1C=CC2C(=O)N(C)C(=O)C2N1Nc1ccc([N+](=O)[O-])cc1[N+](=O)[O-]` (stereo not given) displayed a composite z-score of 0.379.

Compound `NCCCCCCNC(=O)[C@@H]1C[C@@H]2C(=O)N[C@@H](CCCCN)C(=O)N2[C@@H]1c1cccc(OCCO)c1` registered a composite z-score of 0.885. In the case of `N#Cc1ccc(C(O)C2C=CC3C(=O)N(c4ccccc4)C(=O)C3N2Nc2ccccc2)cc1` (stereo not given), the composite z-score amounted to 0.443.

Compound `CC1=C([C@H](O)CCc2ccccc2)[C@H](CO)[C@@H]2C(=O)N(C)C(=O)[C@@H]2C1` had a composite z-score of -0.152. For `CCOC(=O)C1=CC[C@@H](c2cccc(Cl)c2)N(S(=O)(=O)c2ccc(C)cc2)C1`, the composite z-score is 0.0771. Compound `COCCOC(=O)N1C(=O)[C@@]2(c3cc(C#Cc4ccc(OC)cc4)ccc31)[C@H](C(=O)Nc1nc3ccccc3s1)[C@H]1C(=O)O[C@H](c3ccccc3)[C@H](c3ccccc3)N1[C@@H]2c1ccc(O)cc1` registered a composite z-score of -0.0071.

`COc1ccc(C#Cc2ccc3c(c2)[C@]2(C(=O)N3)[C@H](c3ccc(O)cc3)N3[C@H](c4ccccc4)[C@H](c4ccccc4)OC(=O)[C@H]3[C@@H]2C(=O)O)cc1` came in with a composite z-score of -0.383. The compound `CC(C)C[C@@H]1NC(=O)[C@@H]2C[C@H](C(=O)NCCCCCN)[C@H](c3ccc(O)cc3)N2C1=O` gave a composite z-score of -0.109. In turn, `CN1C(=O)C2C=CC(C(O)c3ccc(F)cc3)N(Nc3ccccc3)C2C1=O` (stereo not given) displayed a composite z-score of 0.085. `CCC[C@@H]1C[C@@]1(CCC)[C@@H](NC(=O)OCc1ccccc1)c1ccc(-c2ccccc2)cc1` displayed a composite z-score of 0.239. As to `COc1ccc(NC(=O)O[C@H]2[C@H](OC(=O)Nc3ccccc3)[C@H](OC(=O)Nc3ccccc3)[C@@H](OC)O[C@@H]2CO)cc1`, the composite z-score worked out at 0.31. `CC(C)[Si](C#C[Si](C(C)C)(C(C)C)C(C)C)(O[C@H](C)c1cn([C@H](CO)Cc2ccccc2)nn1)C(C)C` showed a composite z-score of -0.0961.

The compound `[N-]=[N+]=NCc1ccccc1[C@@H]1OC(c2ccc(OCCCO)cc2)=N[C@]1(CCS(=O)(=O)c1ccccc1)C(=O)NCC(O)CO` (stereo not given in full) registered a composite z-score of 0.267. `CCC(CC)C(O)C1C=CC2C(=O)N(c3ccccc3)C(=O)C2N1Nc1ccc(C(C)C)cc1` (stereo not given) yielded a composite z-score of 0.0659. `C=C(C)C1CCC(C(O)C2C=CC3C(=O)N(C)C(=O)C3N2N2CCCCC2)CC1` (stereo not given): the composite z-score was determined as 0.398. To `O=C1NC(=O)C2C1C=CC(C(O)c1cccc3ccccc13)N2Nc1ccc(Cl)cc1Cl` (stereo not given) belongs 0.162; to `C=CCOC(=O)[C@H]1[C@@H]2C(=O)O[C@@H](c3ccccc3)[C@@H](c3ccccc3)N2[C@@H](c2ccc(OCCOC(=O)[C@@H]3C[C@@H]4C(=O)N[C@@H](CCCCN(C)C)C(=O)N4[C@@H]3c3ccc(O)cc3)cc2)[C@]12C(=O)Nc1ccccc12`, 0.253; to `CCOC(=O)C1=CC[C@@H](c2ccccc2C(F)(F)F)N(S(=O)(=O)c2ccc(C)cc2)[C@H]1c1ccc(C#N)cc1`, -0.0099.

As for `CCCNC(=O)[C@@H]1c2ccccc2C(=O)N(C(C)C)[C@H]1c1ccc(CO)cc1`, the composite z-score was -0.0458.
